In the library only some 2.6% were active in any assay of this set; here they are far more common.
PRMT1 FP inh = inhibitors of human PRMT1; 370,000 compounds, 1.3% hits; recombinant PRMT1, activity-based probe fluorescence polarization; inhibition, % at 2.79 µM; Q99873; AID 652257;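 active = inhibition above about 21% made by adding two undisclosed values, limit read from the data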
ABHD5 PLIN5 PPI = ABHD5-PLIN5 protein interaction inhibition; Split G. princeps luciferase complementation, luminescence, 4 h; 360,000 compounds, 0.78% hits; AID 602281; inhibition, % at 4 µM; Q00G26+Q8WTS1;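 active = inhibition above the mean inhibition across every tested compound plus 3 SD, cut at about 22% in these data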;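 note: 0% = DMSO only wells and the 100% control is not disclosed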
Target sequence (Q00G26 whole entry, looked up): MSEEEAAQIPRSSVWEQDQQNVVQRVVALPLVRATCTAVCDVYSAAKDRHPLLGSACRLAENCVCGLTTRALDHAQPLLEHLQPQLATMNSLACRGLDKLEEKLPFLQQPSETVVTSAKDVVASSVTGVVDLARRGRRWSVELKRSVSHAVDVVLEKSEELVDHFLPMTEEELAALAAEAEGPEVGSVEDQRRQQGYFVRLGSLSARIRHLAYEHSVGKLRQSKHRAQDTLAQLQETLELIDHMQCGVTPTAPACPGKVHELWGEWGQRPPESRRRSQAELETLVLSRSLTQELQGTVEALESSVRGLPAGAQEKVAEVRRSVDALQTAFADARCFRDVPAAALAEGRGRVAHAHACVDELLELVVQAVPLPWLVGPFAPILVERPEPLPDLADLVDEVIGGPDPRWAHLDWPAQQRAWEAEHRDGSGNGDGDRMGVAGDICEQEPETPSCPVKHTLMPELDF
Target sequence (Q8WTS1 whole entry, looked up): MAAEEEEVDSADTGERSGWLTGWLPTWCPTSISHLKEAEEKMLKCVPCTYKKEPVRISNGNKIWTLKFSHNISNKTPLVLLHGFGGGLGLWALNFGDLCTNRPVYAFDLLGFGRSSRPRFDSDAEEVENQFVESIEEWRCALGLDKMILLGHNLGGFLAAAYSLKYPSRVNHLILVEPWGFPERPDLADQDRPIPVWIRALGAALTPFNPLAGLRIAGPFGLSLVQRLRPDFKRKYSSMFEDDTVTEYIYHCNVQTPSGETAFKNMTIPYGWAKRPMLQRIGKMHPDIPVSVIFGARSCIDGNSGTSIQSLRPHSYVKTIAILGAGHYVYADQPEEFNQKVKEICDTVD
Granule exo inh = lytic granule exocytosis inhibition | TALL-104 LAMP-1 surface exposure, flow cytometry; cells stimulated with thapsigargin and PMA | inhibition, % at 10 µM | 360,000 compounds, 0.66% hits;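 active = inhibition above about 55%, limit read from the data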
TLR4-MyD88 BLA = TLR4-MyD88 interaction inhibition in cells; HeLa CL3-4 TLR4/MyD88 BLA complementation, FRET ratio; O00206+Q99836; inhibition, % at 8.4 µM; AID 861; 200,000 compounds, 0.18% hits; in the data active = inhibition above about 25%;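 note: 0% = vehicle and 100% = reference inhibitor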
NOD2-RIPK2 inh = inhibitors of human NOD2-RIPK2 interaction | O43353 | CHO BLA complementation NOD2-RIPK2, CCF4 ratio | inhibition, % at 4.98 µM | 360,000 compounds, 0.38% hits | AID 624267; in the data active = inhibition above about 21%;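 note: 0% = vehicle only and 100% = reference blocker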
TLR9-MyD88 block = inhibitors of human TLR9-MyD88 binding. inhibition, % at 4.98 µM. 340,000 compounds, 0.21% hits. CHO BLA complementation TLR9-MyD88, CCF4 FRET ratio;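 active = inhibition above the mean over all tested compounds plus 3 SD, cut at about 21% in these data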;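 note: 0% = DMSO only wells and 100% = clavulanate BLA inhibitor control wells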
PRMT1 confirm = confirmation of human PRMT1 inhibitors. recombinant His-PRMT1, activity-based probe fluorescence polarization. inhibition, % at 2.79 µM. 3,300 compounds, 42% hits. shares compounds with PRMT1 FP inh;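 active = mean inhibition across replicates above the hit cutoff derived for the earlier primary screen, cut at about 22% in these data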
Active calls of the source: *.

For O=S(=O)(Nc1cc(Sc2cccc3cccnc23)c(O)c2ccccc12)c1ccccc1 the results were PRMT1 FP inh 91*, TLR4-MyD88 BLA 14 and PRMT1 confirm 67*.
Screening CCn1c2ccccc2c2cc(NC(=O)c3ccc(Br)o3)ccc21 returned PRMT1 FP inh 31*, ABHD5 PLIN5 PPI 14, Granule exo inh 0, TLR4-MyD88 BLA 7, NOD2-RIPK2 inh 0, TLR9-MyD88 block 4 and PRMT1 confirm 45*.
For O=C(N[C@H](Cc1ccccc1)C(=O)N1CCN(c2ccc(Cl)cn2)CC1)[C@H]1O[C@@H](n2ccc(=O)[nH]c2=O)[C@H](O)[C@@H]1O the results were PRMT1 FP inh -5.
`O=[N+]([O-])c1ccc(S(=O)(=O)N2CCSC2c2ccco2)cc1` (stereo not given) gave PRMT1 FP inh 46*, ABHD5 PLIN5 PPI 8, Granule exo inh -1, NOD2-RIPK2 inh -18, TLR9-MyD88 block -3 and PRMT1 confirm 33*.
CCOC(=O)N[C@@H](Cc1cccnc1)C(=O)N1CCC[C@H]1C(=O)NC1CCCC1 was read as PRMT1 FP inh 5.
Screening CC1(C(=O)NS(=O)(=O)c2cccs2)CCN1C(=O)CCc1ccc(Cl)cc1Cl (stereo not given) returned PRMT1 FP inh -3, ABHD5 PLIN5 PPI -1, Granule exo inh -5 and NOD2-RIPK2 inh -9.
CCN(CC)CCCNC(=O)/C=C/C(=O)O was read as PRMT1 FP inh 27*, ABHD5 PLIN5 PPI 10, Granule exo inh -4, NOD2-RIPK2 inh -6, TLR9-MyD88 block -4 and PRMT1 confirm -1.
For c1ccc(-c2ccccc2C2Cc3nnccc3CN2)cc1 (stereo not given) the results were PRMT1 FP inh -2.
`COC(=O)[C@@]12CCCCC=C1N(CCc1ccc(Cl)cc1)C(=O)[C@H]2CC(=O)NCC1CCCCC1` gave PRMT1 FP inh -9.
Screening CC1C/C(=C/c2ccco2)C(=O)/C(=C/c2ccco2)C1 (stereo not given) returned TLR4-MyD88 BLA 0.
For COc1ccc2ccccc2c1C(=O)/C=C\c1ccoc1 the results were PRMT1 FP inh 33*, ABHD5 PLIN5 PPI 16, Granule exo inh 0, TLR4-MyD88 BLA -5, NOD2-RIPK2 inh 5, TLR9-MyD88 block 3 and PRMT1 confirm 7.
O=C(O)c1ccccc1SC1CC(=O)N(c2ccc3c(c2)OCO3)C1=O (stereo not given) was read as PRMT1 FP inh 56*, ABHD5 PLIN5 PPI 11, Granule exo inh -17, TLR4-MyD88 BLA 2, NOD2-RIPK2 inh -7, TLR9-MyD88 block -12 and PRMT1 confirm 30*.
`COc1ccccc1C(=O)NCCC(=O)NC(C)c1ccc(-n2ccnc2)cc1` (stereo not given) gave PRMT1 FP inh 0, ABHD5 PLIN5 PPI 3, Granule exo inh 0, NOD2-RIPK2 inh -4 and TLR9-MyD88 block 7.
Screening CCNC(=O)N1CCN(c2ccc(N3CCN(Cc4ccccc4)[C@H](C)C3)c(C)c2)[C@H](C)C1 returned PRMT1 FP inh 0.
`NS(=O)(=O)c1ccc(NC2=CC(c3ccc([N+](=O)[O-])cc3)N(c3ccc(S(N)(=O)=O)cc3)C2=O)cc1` (stereo not given) gave PRMT1 FP inh 27*, ABHD5 PLIN5 PPI 7, Granule exo inh -1, NOD2-RIPK2 inh 1, TLR9-MyD88 block -2 and PRMT1 confirm 3.
Screening COC(=O)[C@H](Cc1ccccc1)N1C[C@@H](N2CCC[C@H]2C)CS1(=O)=O returned PRMT1 FP inh 4.
Screening CCn1c(SCC(=O)c2ccccc2)nc2sc3c(c2c1=O)CCN(C)C3 returned PRMT1 FP inh 55*, ABHD5 PLIN5 PPI 7, Granule exo inh 0, NOD2-RIPK2 inh 8, TLR9-MyD88 block 3 and PRMT1 confirm 14.
For C=CCn1c(O)c(C2=c3ccccc3=NC2=O)s/c1=N/c1nccs1 the results were PRMT1 FP inh 2, ABHD5 PLIN5 PPI -12, Granule exo inh 6, TLR4-MyD88 BLA 10, NOD2-RIPK2 inh 0 and TLR9-MyD88 block -4.
Screening CCOC(=O)N[C@H](C(=O)N1CCC[C@H]1C(=O)NC1CCCC1)c1ccccc1 returned PRMT1 FP inh -3.
`CCCN1C(=O)c2cccc3c(N4CCCCC4)ccc(c23)C1=O` gave PRMT1 FP inh 84*, ABHD5 PLIN5 PPI -10, Granule exo inh 0, TLR4-MyD88 BLA 1, NOD2-RIPK2 inh 9, TLR9-MyD88 block 2 and PRMT1 confirm 51*.
`Cc1cccc2sc(N(CCN(C)C)C(=O)/C=C/c3cccs3)nc12` gave PRMT1 FP inh -1, ABHD5 PLIN5 PPI 19, Granule exo inh -12, TLR4-MyD88 BLA -9, NOD2-RIPK2 inh -4 and TLR9-MyD88 block 2.
Screening CCOC(=O)C1=C(C)N=c2s/c(=C\c3ccc(C(=O)O)cc3)c(=O)n2C1c1ccc(F)cc1 (stereo not given) returned PRMT1 FP inh 13, ABHD5 PLIN5 PPI 3, Granule exo inh 0, NOD2-RIPK2 inh -1 and TLR9-MyD88 block -2.
Screening CCN(CC)c1ccc(C=Nn2c(-c3ccc(F)cc3)n[nH]c2=S)c(O)c1 returned PRMT1 FP inh 37* and PRMT1 confirm 35*.
CC(=O)OCC1=C(C(=O)O)N2C(=O)[C@@H](NC(=O)Cc3ccccc3)[C@H]2SC1 was read as PRMT1 FP inh 27*, ABHD5 PLIN5 PPI 21, Granule exo inh 2, NOD2-RIPK2 inh -3, TLR9-MyD88 block -8 and PRMT1 confirm 11.
O=C(/C=C/c1ccco1)N(Cc1ccc(Cl)cc1)C1CCS(=O)(=O)C1 (stereo not given) was read as PRMT1 FP inh 28*, ABHD5 PLIN5 PPI 13, Granule exo inh -4, NOD2-RIPK2 inh 7, TLR9-MyD88 block -9 and PRMT1 confirm 2.
For Cc1ccc(Oc2cccc3c2S(=O)(=O)N([C@H](C)c2ccccc2)C[C@@H](COCc2ccccc2)O3)cc1 the results were PRMT1 FP inh 0.

From PubChem BioAssay
